From PubChem BioAssay (EPA / NIEHS)
Calls of active or inactive are those of the source. The calls were made as follows: active = hit-call score of the fitted dose curve at least 0.9, where 1 is the maximum; inactive = score below 0.9.

Target: Hypoxia-inducible factor 1-alpha (Homo sapiens) (UniProt Q16665)
Assay: ATG_HIF1a_CIS: Attagene CIS-FACTORIAL HepG2 Assay for human Hypoxia Inducible Factor 1 (HIF1A) (AID 2282951)
Conditions: HepG2 Attagene cis-factorial HIF1a reporter transcription; actives raise or lower the signal
Experimental: ATG_CIS is a cell-based, multiplexed-readout assay that uses HepG2, a human liver cell line, with measurements taken at 24 hours after chemical dosing in a 24-well plate.ATG_HIF1a_CIS is one of 52 assay component(s) measured or calculated from the ATG_CIS assay. It is designed to make measurements of mRNA induction, a form of inducible reporter, as detected with fluorescence intensity signals by Reverse transcription polymerase chain reaction (RT-PCR) and Capillary electrophoresis technology.Data from the assay component ATG_HIF1a_CIS was analyzed into 1 assay endpoint. This assay endpoint, ATG_HIF1a_CIS, was analyzed with bidirectional fitting relative to DMSO as the negative control and baseline of activity. Using a type of inducible reporter, measures of mRNA for gain or loss-of-signal activity can be used to understand the reporter gene at the transcription factor-level as they relate to the gene HIF1A. Furthermore, this assay endpoint can be referred to as a primary readout, because this assay has produced multiple assay endpoints where this one serves a reporter gene function. To generalize the intended target to other relatable targets, this assay endpoint is annotated to the dna binding intended target family, where the subfamily is basic helix-loop-helix protein.
Human liver HepG2 cells are transiently transfected with multiple reporter transcription units (MRTUs) in 6-well plates using FuGene 6 reagent (Roche; 3 ml FuGene/1 mg DNA). The MRTU constructs are regulated by a cis-regulating element (promoter). […] A major difference between the CIS and TRANS system is that in CIS activities of endogenous TFs are measured, whereas the TRANS assay evaluates changes in activities of exogenous, chimeric NR-Gal4 proteins. […] At the end of 24 hour incubation, total RNA was isolated using TriZol reagent (Invitrogen). The isolated RNA is then reverse-transcribed using oligo(dT) primer and Mo-MLV reverse transcriptase (Invitrogen) with DNAse I (Ambion) treatment for 30 min. The one-tenth of the produced cDNA was amplified by PCR using Taq DNA polymerase (Invitrogen) and two reporter sequence-specific primers. The PCR products were fluorescently labeled by primer extension with 6-arboxyfluorescein (6-FAM) 5'-labeled reporter sequence-specific primer (2 min at 95 C, 20 s at 68 C and 10 min at 72 C) and these products were digested with 5U of HpaI (New England Biolabs) for 2h at 37 C. The fragments were purified using Qiaquick PCR columns (Qiagen), analyzed on an ABI 3130xL genetic analyzer (Applied Biosystems) with peak positions identified by using a set of X-rhodamine (ROX)-labeled MapMarker1000 molecular weight standards (BioVentures). The raw capillary electrophoresis data was processed using Attagraph software (Attagene).

Chain of Hypoxia-inducible factor 1-alpha (Homo sapiens) (Q16665 whole entry, looked up): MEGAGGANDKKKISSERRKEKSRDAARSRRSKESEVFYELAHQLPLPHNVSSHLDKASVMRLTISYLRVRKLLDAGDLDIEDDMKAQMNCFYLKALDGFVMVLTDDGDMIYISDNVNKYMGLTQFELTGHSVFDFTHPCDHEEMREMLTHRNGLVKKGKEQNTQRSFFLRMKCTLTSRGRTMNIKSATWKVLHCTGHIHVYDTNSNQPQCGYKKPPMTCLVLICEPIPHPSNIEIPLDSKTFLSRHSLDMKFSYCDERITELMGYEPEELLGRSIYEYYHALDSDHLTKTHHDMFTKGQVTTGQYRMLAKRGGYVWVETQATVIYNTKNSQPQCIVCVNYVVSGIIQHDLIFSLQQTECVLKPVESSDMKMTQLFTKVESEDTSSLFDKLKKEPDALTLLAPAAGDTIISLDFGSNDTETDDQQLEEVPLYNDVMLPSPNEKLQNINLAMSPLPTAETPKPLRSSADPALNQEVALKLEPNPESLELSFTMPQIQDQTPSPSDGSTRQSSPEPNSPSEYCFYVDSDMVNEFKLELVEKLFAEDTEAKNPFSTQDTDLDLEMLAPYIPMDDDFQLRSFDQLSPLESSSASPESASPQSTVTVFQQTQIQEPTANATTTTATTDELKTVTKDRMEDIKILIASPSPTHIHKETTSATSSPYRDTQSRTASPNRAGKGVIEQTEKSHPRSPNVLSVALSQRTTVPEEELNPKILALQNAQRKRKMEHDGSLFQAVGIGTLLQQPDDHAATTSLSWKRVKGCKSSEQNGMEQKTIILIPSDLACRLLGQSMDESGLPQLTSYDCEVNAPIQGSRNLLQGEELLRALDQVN

Q: `CCCCN(CCCC)CCCC` was tested. Which outcome did it give?
A: The outcome was “inactive”.

Q: With `CCCCCCCCCCCC(=O)OC` as the compound, how does the outcome read?
A: Its outcome is “inactive”.

Q: How did the outcome turn out when `CCCCOC(=O)CCCCCCCCC(=O)OCCCC` was run?
A: Its outcome is “inactive”.

Q: For `Cc1nc(C)nc(N2C[C@@H](C)N(c3ccnc([C@@H](C)O)n3)[C@@H](C)C2)n1`, which outcome is on record?
A: Its outcome is “inactive”.

Q: `CC(=O)OC/C=C(\C)CCC=C(C)C` was tested. Which outcome did it give?
A: The outcome was “inactive”.

Q: How did the outcome turn out when `CC=Cc1ccc(O)c(OC)c1` was run?
A: The outcome was “inactive”.

Q: How did the outcome turn out when `c1cc(-c2ccncc2)ccn1` was run?
A: Its outcome is “inactive”.

Q: How did the outcome turn out when `COc1ccc2c(c1)c(CC(=O)O)c(C)n2C(=O)c1ccc(Cl)cc1` was run?
A: The outcome was “inactive”.

Q: `COc1cc(C=O)ccc1O` was tested. Which outcome did it give?
A: Its outcome is “inactive”.

Q: Which AC50 does the source give for `COc1ccc(S(=O)(=O)N2C(=O)[C@@](c3ccccc3OC)(N3C[C@H](O)C[C@H]3C(=O)N(C)C)c3cc(Cl)ccc32)c(OC)c1` here?
A: The AC50 was 25.2 µM (active).

Q: How did the outcome turn out when `Cc1ccc(C(C)C)c(O)c1` was run?
A: The outcome was “inactive”.

Q: How did the outcome turn out when `FC(F)(F)C(F)(F)C(F)(F)C(F)(F)C(F)(F)C(F)(F)CCI` was run?
A: The outcome was “inactive”.

Q: `Cc1ccc2ncccc2c1` was tested. Which outcome did it give?
A: Its outcome is “inactive”.

Q: For `CCCCCCCC=O`, which outcome is on record?
A: The outcome was “inactive”.

Q: Which outcome does the source give for `CC(C)(C)c1cc(O)c(C(C)(C)C)cc1O` here?
A: Its outcome is “inactive”.

Q: How did the outcome turn out when `CC(=O)C(C)=CC1C(C)=CCCC1(C)C` (stereo not given) was run?
A: Its outcome is “inactive”.

Q: How did the outcome turn out when `Cc1c(C(=O)O)c(O)cc2c1C(=O)c1c(O)c([C@@H]3O[C@H](CO)[C@@H](O)[C@H](O)[C@H]3O)c(O)c(O)c1C2=O` was run?
A: The outcome was “inactive”.

Q: Which outcome does the source give for `CNC(=O)[C@H]1O[C@@H](n2cnc3c(NCc4cc(Cl)ccc4OCc4cc(C)no4)ncnc32)[C@H](O)[C@@H]1N` here?
A: The outcome was “inactive”.

Q: `C=CCOC(=O)c1ccccc1C(=O)OCC=C` was tested. Which outcome did it give?
A: The outcome was “inactive”.

Q: For `CCCCCC(=O)O`, which outcome is on record?
A: The outcome was “inactive”.

Q: `Cc1cccc([N+](=O)[O-])c1C` was tested. Which outcome did it give?
A: The outcome was “inactive”.

Q: How did the AC50 turn out when `Oc1ccc2ccccc2c1N=Nc1ccccc1` was run?
A: Its AC50 is 1.24 µM (active).

Q: How did the outcome turn out when `O=C(N[C@@H](Cc1ccccc1)[C@@H](O)C(=O)N1C[C@@H](O)[C@@H](O)C1)c1cc2cc(Cl)ccc2[nH]1` was run?
A: Its outcome is “inactive”.

Q: For `Cc1cc(NC(=O)C(=O)O)cc(C)c1Oc1ccc(O)c2c1CCC2`, which outcome is on record?
A: Its outcome is “inactive”.

Q: `Cc1ccc(N(C)C)cc1` was tested. Which outcome did it give?
A: The outcome was “inactive”.

Q: With `Nc1ccc2c(c1)C(=O)c1ccccc1C2=O` as the compound, how does the outcome read?
A: The outcome was “inactive”.

Q: For `CCCCCCCCCCC`, which outcome is on record?
A: The outcome was “inactive”.

Q: Which outcome does the source give for `Cc1cccc(C)c1O` here?
A: The outcome was “inactive”.

Q: Which outcome does the source give for `CC1(C)CC(N=C=O)CC(C)(CN=C=O)C1` (stereo not given) here?
A: Its outcome is “inactive”.

Q: Which AC50 does the source give for `O=C(OCCCCCOC(=O)c1ccccc1)c1ccccc1` here?
A: Its AC50 is 26.3 µM (active).

Q: `Cc1cc(=O)[nH]c(=S)[nH]1` was tested. Which outcome did it give?
A: Its outcome is “inactive”.

Q: With `CCCCCCCCCCCCCCCC` as the compound, how does the outcome read?
A: The outcome was “inactive”.

Q: Which outcome does the source give for `CCCCCCCCCCO` here?
A: The outcome was “inactive”.

Q: How did the AC50 turn out when `Cc1ccc(Cl)cc1` was run?
A: Its AC50 is 57.2 µM (active).

Q: How did the AC50 turn out when `CCCCC(CC)COC(=O)CC(C(=O)OCC(CC)CCCC)S(=O)(=O)O` (stereo not given) was run?
A: The AC50 was 0.000743 µM (active).

Q: With `CCCCCCOCCO` as the compound, how does the outcome read?
A: The outcome was “inactive”.

Q: `C1CCC(SSC2CCCCC2)CC1` was tested. Which outcome did it give?
A: Its outcome is “inactive”.

Q: Which outcome does the source give for `COc1cc(-c2nc(NC(=O)c3cc4cc(C)cc(C)c4n3CC(=O)O)sc2CCC2CCCCC2)c(OC)cc1Cl` here?
A: Its outcome is “inactive”.

Q: `CC(=O)OCCOCCOCCOC(C)=O` was tested. Which AC50 did it give?
A: The AC50 was 39.4 µM (active).

Q: `C[Si]1(C)O[Si](C)(C)O[Si](C)(C)O[Si](C)(C)O1` was tested. Which outcome did it give?
A: The outcome was “inactive”.
